Article PMC4336329 (PLoS ONE, 2015)
Among all 310,000 compounds or so, about 14,000 (4.5%) showed an effect of 50% or more. Effects have a minus sign here. Shown is part of a subset that was picked to be rich in strong results.

These molecules were tested against human ether-à-go-go-related gene (hERG) potassium channel (human, UniProt Q12809) (assay: primary screen, population patch clamp on CHO cells stably expressing hERG; higher = less effect of the substance).
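Further: peak tail current of the secondary pulse compared with the same well before compound.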

human ether-à-go-go-related gene (hERG) potassium channel, sequence (Q12809 whole entry, looked up): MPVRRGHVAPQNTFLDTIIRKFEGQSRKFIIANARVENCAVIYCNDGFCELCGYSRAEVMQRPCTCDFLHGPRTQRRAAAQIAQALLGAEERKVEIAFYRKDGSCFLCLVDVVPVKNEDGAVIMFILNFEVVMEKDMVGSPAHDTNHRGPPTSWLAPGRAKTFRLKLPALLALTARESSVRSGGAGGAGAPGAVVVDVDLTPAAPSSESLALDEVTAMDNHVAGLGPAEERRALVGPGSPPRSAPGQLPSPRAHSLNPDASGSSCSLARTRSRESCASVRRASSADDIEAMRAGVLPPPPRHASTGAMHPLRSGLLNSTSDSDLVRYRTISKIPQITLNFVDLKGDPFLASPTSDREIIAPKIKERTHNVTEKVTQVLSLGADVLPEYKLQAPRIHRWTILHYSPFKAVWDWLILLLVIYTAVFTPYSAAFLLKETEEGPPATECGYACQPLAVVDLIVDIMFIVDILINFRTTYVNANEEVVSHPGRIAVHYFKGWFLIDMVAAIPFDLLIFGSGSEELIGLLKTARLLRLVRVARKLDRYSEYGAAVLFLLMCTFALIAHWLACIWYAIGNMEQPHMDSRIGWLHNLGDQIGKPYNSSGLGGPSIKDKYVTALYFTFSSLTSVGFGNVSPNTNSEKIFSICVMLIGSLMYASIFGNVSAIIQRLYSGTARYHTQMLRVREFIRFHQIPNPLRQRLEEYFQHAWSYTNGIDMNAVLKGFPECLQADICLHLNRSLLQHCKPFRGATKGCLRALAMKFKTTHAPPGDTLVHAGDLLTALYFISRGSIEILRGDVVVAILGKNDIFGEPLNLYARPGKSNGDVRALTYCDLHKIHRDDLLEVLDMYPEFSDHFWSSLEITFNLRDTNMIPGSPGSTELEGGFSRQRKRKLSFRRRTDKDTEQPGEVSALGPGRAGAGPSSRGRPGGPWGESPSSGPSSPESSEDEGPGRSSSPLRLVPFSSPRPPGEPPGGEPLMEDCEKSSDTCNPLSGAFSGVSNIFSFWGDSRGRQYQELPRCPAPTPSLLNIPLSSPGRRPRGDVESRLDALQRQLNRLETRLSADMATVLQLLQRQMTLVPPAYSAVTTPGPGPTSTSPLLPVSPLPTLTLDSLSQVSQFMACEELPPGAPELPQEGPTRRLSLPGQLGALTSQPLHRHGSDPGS

Row | SMILES | hERG current change (%, negative = inhibition) at 10uM [%]
1 | COCCOC(=O)c1c(N)n(Cc2ccc(OC)cc2)c2nc3ccccc3nc12 | -75.4
2 | Cc1n[nH]c(C)c1CCNC(=O)C1CCC(=O)N(CCc2cccc(F)c2)C1 (stereo not shown) | 9.63
3 | COc1cc(OC)c(OC)cc1CN1CCCC(C(=O)N2CCCCC2)C1.O=C(O)C(=O)O (stereo not shown) | -1.45
4 | O=C(CSc1ncnc2scc(-c3ccccc3)c12)Nc1ccc(C(=O)O)cc1 | 8.17
5 | CSc1ccccc1OCc1cc(C(=O)N2CCN(C3CCCC3)C(=O)C2)no1 | -34.8
6 | Cc1ccc(CSCCNC(=O)CN(c2cc(C)ccc2C)S(C)(=O)=O)cc1 | -23.5
7 | CC(CCc1ccccc1)NCc1ccncc1 (stereo not shown) | -8.72
8 | CCOC(=O)N1CCC(N2Cc3cccc(C(=O)N4CCN(c5cccc(Cl)c5)CC4)c3C2=O)CC1 | -63.7
9 | COc1ccc(CNC(=O)CSc2nnc(C)c(=O)[nH]2)cc1 | 18.2
10 | CCN1C[C@]2(COC)CC[C@H](OC)[C@@]34C1[C@]1(OCO[C@@]15C[C@H](OC)[C@H]1C[C@@H]3[C@@H]5[C@H]1OC)[C@@H](O)[C@H]24 | 10.5
11 | O=C(CCc1nnc2ccc(NCc3ccco3)nn12)N1CCN(c2ccc(F)cc2)CC1 | -46.7
12 | Cc1nc2ccc(S(=O)(=O)N(C)CC(=O)N3CCc4ccccc43)cc2s1 | -42.5
13 | CCc1ccc(NC(=O)[C@@H](NC(=O)[C@@H]2Cc3ccccc3CN2)C(C)CC)cc1 (stereo partly shown) | -13.6
14 | O=C(CN1C(=O)NC2(CCc3ccccc32)C1=O)c1ccccc1 (stereo not shown) | 15.1
15 | O=C1C=C(c2cccc3c2oc2ccccc23)CCC1 | -2.35
16 | O=C(NCCN1CCCCC1)Nc1ccc(Br)cc1 | -52.4
17 | COc1ccc(OCC(=O)N2CCc3c([nH]c4ccccc34)C2c2ccccn2)cc1 (stereo not shown) | 21.4
18 | Cc1ccc(-c2nnc(N3CCN(C(=O)CSc4ncn[nH]4)CC3)c3ccccc23)cc1 | -32.6
19 | O=C(c1ccc2c(=O)n(Cc3ccccc3Cl)c(=S)[nH]c2c1)N1CCCC1 | 4.9
20 | CCC1(c2ccccc2)NC(=O)N(CC(=O)Nc2ccccc2C(=O)NC2CCCC2)C1=O (stereo not shown) | -53.8
21 | Cc1cc2c(c(N)n1)c(=O)oc1ccccc12 | 13.9
22 | COc1cc2c(C(=O)N3CCN(C)CC3)c(CSc3ccccc3)n(C)c2cc1Br | -74
23 | CN1CCN(c2ccc(Cl)cc2NC(=O)CC2OC(=O)c3ccccc32)CC1 (stereo not shown) | -74.5
24 | CCCCN(CC)C(=O)C1CCC(CNS(=O)(=O)c2cccc3nsnc23)CC1 (stereo not shown) | -23.7
25 | O=c1[nH]c(=O)n(C2OC(CO)C(O)C2O)cc1Br (stereo not shown) | 26.2

Row | SMILES | hERG current change (%, negative = inhibition) at 10uM [%]
26 | Cc1cccc(C(=O)Oc2ccc(/C=N/NC(=O)c3ccncc3)cc2)c1 | 3.1
27 | CN1CCC(=NOc2ccc([N+](=O)[O-])cc2)CC1 | -74.8
28 | CCCn1c(=N)n(CC(O)c2ccc(C)cc2)c2ccccc21.Cl (stereo not shown) | -65.6
29 | Cc1ccc(C(=O)CSc2ccccn2)cc1 | -7.25
30 | Cn1c(SCC(=O)Nc2nc3c(s2)CCCC3)nnc1-c1ccccc1 | -16.4
31 | COc1ccc(CNCCCSc2ncccn2)cc1OC.Cl | 11.9
32 | O=C(Nc1ccc(F)cc1)Nc1cc(S(=O)(=O)N2CCOCC2)ccc1N1CCCC1 | -97.4
33 | COc1ccc(/C=N/NC(=O)c2ccncc2)cc1CN1CCOCC1 | 3.71
34 | CCOc1ccc(NC(=O)CSc2nnc(CNC(=O)c3ccco3)o2)cc1 | -10.2
35 | Cn1c(=O)c2c(nc(SCCN3CCOCC3)n2Cc2ccccc2)n(C)c1=O | -32.5
36 | CN(C)C(=O)/C(=C/c1ccc(-c2cccc([N+](=O)[O-])c2)o1)NC(=O)c1ccccc1 | -21.3
37 | CCN(CC)C(=O)COC(=O)c1ccc(O)cc1 | 7.43
38 | O=[N+]([O-])c1ccc(C[n+]2cccc3c4ccccc4ccc32)cc1.[Br-] | -40.5
39 | COc1ccc(C(=O)Nc2ccc(N3CCCCC3)cc2)cc1Br | -8.48
40 | COc1ccc(CN2CCN(CC(O)Cn3c4ccccc4c4ccccc43)CC2)cc1 (stereo not shown) | -75.2
41 | COc1ccccc1CNC(=O)C1CCCN(S(C)(=O)=O)C1 (stereo not shown) | 9.4
42 | Cn1c(N)c(C(=O)COC(=O)COc2ccccc2C#N)c(=O)n(C)c1=O | -23.2
43 | O=C(O)C(=O)O.OCCN1CCN(c2cc(-c3ccccc3)c3ccccc3n2)CC1 | -63.3
44 | COc1ccc(CN(CC(=O)NCc2ccccc2)C(=O)CCC(=O)Nc2ccccn2)cc1 | -21.1
45 | Cc1cc(C)nc(NS(=O)(=O)c2ccc(N3Cc4ccccc4C3=O)cc2)n1 | 12.2
46 | C=CCn1c(SCC(=O)O)nnc1-c1cccc(Cl)c1 | 4.71
47 | COc1ccccc1C(=O)Nc1ccc(S(=O)(=O)N2CCc3ccccc32)cc1 | -77
48 | Cc1ccc(S(=O)(=O)Cc2ccc(C(=O)N3CCCC3)o2)cc1 | -6.89
49 | c1ccc(C2=Nn3c(nnc3-c3cc(-c4ccccc4)n[nH]3)SC2)cc1 | 6.46
